PMC4336329 (PLoS ONE, 2015)
The campaign covered roughly 310,000 compounds. About 14,000 (4.5%) showed an effect of 50% or more. Effects have a minus sign here. The full list was thinned out, with strong results kept by preference.

The compounds below were run against human ether-à-go-go-related gene (hERG) potassium channel (human, UniProt Q12809) (assay: primary screen, population patch clamp on CHO cells stably expressing hERG; higher = less effect of the substance).
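Further: peak tail current of the secondary pulse compared with the same well before compound.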

human ether-à-go-go-related gene (hERG) potassium channel, sequence (Q12809 whole entry, looked up): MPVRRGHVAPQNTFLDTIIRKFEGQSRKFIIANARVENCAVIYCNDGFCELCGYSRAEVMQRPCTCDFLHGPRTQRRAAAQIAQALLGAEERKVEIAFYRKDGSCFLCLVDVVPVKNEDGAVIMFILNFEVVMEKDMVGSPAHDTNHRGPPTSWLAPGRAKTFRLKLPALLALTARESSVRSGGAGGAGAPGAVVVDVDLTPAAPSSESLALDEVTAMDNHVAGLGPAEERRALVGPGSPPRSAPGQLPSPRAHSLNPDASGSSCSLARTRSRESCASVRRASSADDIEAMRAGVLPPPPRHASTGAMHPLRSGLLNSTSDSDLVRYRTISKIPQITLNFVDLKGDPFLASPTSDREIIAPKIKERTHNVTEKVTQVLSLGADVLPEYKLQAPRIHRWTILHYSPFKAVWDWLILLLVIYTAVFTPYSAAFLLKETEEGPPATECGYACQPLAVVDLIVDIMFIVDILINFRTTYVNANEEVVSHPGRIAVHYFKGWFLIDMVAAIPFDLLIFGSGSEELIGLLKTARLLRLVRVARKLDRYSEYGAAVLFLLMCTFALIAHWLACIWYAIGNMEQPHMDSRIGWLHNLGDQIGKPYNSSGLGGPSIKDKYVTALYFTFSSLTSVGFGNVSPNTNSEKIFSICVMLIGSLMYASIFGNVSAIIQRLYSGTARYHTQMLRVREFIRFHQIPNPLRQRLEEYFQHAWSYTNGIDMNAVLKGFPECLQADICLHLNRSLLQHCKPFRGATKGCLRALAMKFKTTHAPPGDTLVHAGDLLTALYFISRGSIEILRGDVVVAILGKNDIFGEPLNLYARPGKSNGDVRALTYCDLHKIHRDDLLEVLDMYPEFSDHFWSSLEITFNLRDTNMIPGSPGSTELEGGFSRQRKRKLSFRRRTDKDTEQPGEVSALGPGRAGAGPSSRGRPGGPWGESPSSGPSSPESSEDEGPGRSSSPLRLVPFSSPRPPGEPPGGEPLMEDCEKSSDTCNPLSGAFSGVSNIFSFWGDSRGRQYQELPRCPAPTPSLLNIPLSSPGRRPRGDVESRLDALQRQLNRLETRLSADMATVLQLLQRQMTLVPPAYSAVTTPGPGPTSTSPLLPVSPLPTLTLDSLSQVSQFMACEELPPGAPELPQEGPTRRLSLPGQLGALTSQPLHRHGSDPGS

| Structure (SMILES) | hERG current change (%, negative = inhibition) at 10uM [%] |
| --- | --- |
| CC1(C)CC(=O)c2c(O)c(-c3ccccc3)c(=O)n(-c3ccccc3)c2C1 | -6.83 |
| O=C1CCN(CCc2ccccc2)CCN1[C@H](CSc1ccc(Br)cc1)c1ccccc1 | -66.2 |
| Cc1cc(C(=O)OCC(=O)NCc2ccc3c(c2)OCO3)c2ccccc2n1 | -27.5 |
| O=C(Nc1nccs1)c1ccc(-c2ccc(Cl)cc2Cl)o1 | 25.5 |
| O=C(CCN1CCCCO1)N1CCCC(Nc2ccc(F)cc2)C1 (stereo not drawn) | 12.7 |
| Cc1sc2nc(CSc3ccccc3)nc(N3CCN(C)CC3)c2c1C | -58.5 |
| CCOC(=O)CCCNc1ccc([N+](=O)[O-])cc1[N+](=O)[O-] | -13.3 |
| Cl.N=C(c1cccc([N+](=O)[O-])c1)N1CCCCCC1 | 2.26 |
| CC(OC(=O)C1CC1)C(=O)Nc1ncc(Cl)cc1Cl (stereo not drawn) | 18.1 |
| CCOC(=O)c1ccccc1CN1C(=O)c2ccccc2S1(=O)=O | -11.1 |
| CCN(CC)CCNC(=O)c1c(C)oc2cc(Br)c(OC)cc12 | -32.1 |
| COc1ccc(C(=O)N/N=C/c2ccc(OC)c(COc3ccc(F)cc3)c2)cc1 | -35.2 |
| C=CCNC(=O)c1ccccc1NS(=O)(=O)c1ccc(SC)cc1 | -6.5 |
| O=S(=O)(NCC(c1cccnc1)N1CCN(Cc2ccccc2)CC1)c1cc(F)ccc1F (stereo not drawn) | -69.1 |
| CC(C)Cn1c(N)c(C(=O)COC(=O)CCNS(=O)(=O)c2ccccc2)c(=O)n(C)c1=O | -48.4 |
| Oc1ccc2ccccc2c1C=Nc1ccc(N2CCOCC2)cc1 | 3.04 |
| CC1CN(c2nn3c(=O)c4ccccc4nc3c3ccccc23)CC(C)O1 (stereo not drawn) | -25.7 |
| O=C(Nc1nc2ccccc2n1CCN1CCCCC1)c1ccco1 | -54.8 |
| Cc1ccc(C)c(NC(=S)NC(C)C(c2cccs2)N2CCOCC2)c1 (stereo not drawn) | 8.4 |
| COC(=O)c1[nH]c2cc(OC)ccc2c1NC(=O)CCN1CCSCC1 | 7.01 |
| Cc1cccc(N(CC(=O)NCCC2=CCCCC2)S(C)(=O)=O)c1C | -22.8 |
| CCNC(=O)N(CCOC)CC1CCCN(C2Cc3ccccc3C2)C1 (stereo not drawn) | -22.9 |
| c1ccc2oc(-c3[nH]ncc3CN3CCSCC3)cc2c1 | -5.92 |

| Structure (SMILES) | hERG current change (%, negative = inhibition) at 10uM [%] |
| --- | --- |
| CCN1C(=O)CSc2ccc(C(=O)NC3CCCCC3)cc21 | -5.4 |
| O=C1/C(=C/c2ccccc2Cl)N2CCC1CC2 | -14.1 |
| Br.CCn1c(=N)n(CC(=O)c2ccc(Br)s2)c2ccccc21 | -69.3 |
| CC1CCC(NC(=O)C2CC(=O)N(c3ccc4c(c3)OCCO4)C2)CC1 (stereo not drawn) | 8.92 |
| COc1ccc(C(c2nnnn2Cc2cccs2)N2CCN(c3ccc(F)cc3)CC2)cc1OC (stereo not drawn) | -69.4 |
| COc1cc(C(=O)NC(C)c2cnn(-c3ccccc3C)c2C)cc(OC)c1OC (stereo not drawn) | -51 |
| CCCCCCCn1ccc(=N)cc1.I | -14.7 |
| CCC(=O)Nc1cc(Cl)ccc1N1CCN(C(=O)CC)CC1 | -24.9 |
| COc1ccc2c(c1)c(=O)oc1c(C)c(OCc3cc(C(=O)O)oc3C)ccc12 | 22.5 |
| CCn1c(SC/C=C/c2ccccc2)nnc1-c1cccs1 | -66.3 |
| COc1ccc(N2CCN(C(CNS(=O)(=O)c3cc(F)ccc3F)c3cccnc3)CC2)cc1 (stereo not drawn) | -69 |
| Cc1cc(N2C(=O)c3ccc(C(=O)Nc4ccccc4O)cc3C2=O)no1 | 14.1 |
| COc1ccccc1OCCn1c(C)c(C=O)c2ccccc21 | -2.11 |
| CC(=O)Nc1nc(C)c(Cc2ccccc2)c(=O)[nH]1 | -1.04 |
| COc1ccc(OC)c(NS(=O)(=O)c2cc(OC)ccc2OC)c1 | -2.14 |
| O=C(CN(C(=O)c1csnn1)c1cccc2ccccc12)NCc1ccccc1 | 0.271 |
| CCOC(=O)N1CCN(C(=O)c2ccc(CS(=O)(=O)c3ccc(OC)cc3)o2)CC1 | -16 |
| CN(C)CCN(C(=O)COc1ccc(Cl)cc1)c1nc2cc3c(cc2s1)OCO3 | -5.52 |
| COC(=O)c1ccc([C@H]2C=C(C(=O)O)O[C@@H](OCc3ccc(CO)cc3)C2)cc1 | 13.6 |
| Cc1ccccc1OCc1n(CC(=O)OC2CC(C)CCC2C(C)C)c2ccccc2[n+]1C.[Cl-] (stereo not drawn) | -72 |
| COc1ccc(C(=O)NCCNc2nc3ccc(C)cc3cc2C#N)cc1 | 4.99 |
| Cc1ccc(C)c(Cn2nnc3c(=O)[nH]c(C4CCCN(C(=O)C5CCC5)C4)nc32)c1 (stereo not drawn) | -32.4 |
